Reference: article PMC7862700, “An all-to-all approach to the identification of sequence-specific readers for epigenetic DNA modifications on cytosine”

How the values were obtained:
Assay in all cases: DAPPL (digital affinity profiling via proximity ligation, sequencing); 10 mM Tris-HCl pH 7.5, 50 mM NaCl, 1 mM DTT, 4% glycerol, room temperature, 30 min; GST-TFs on glutathione beads, 16-mer random dsDNA library, 0.1% formaldehyde crosslink after washing; high values mean tight binding
FEV = target: T1, FEV (Homo sapiens, UniProt Q99581 1-238); settings: protein: recombinant; tags: N-terminal GST; dsDNA, one strand shown
T1 sequence: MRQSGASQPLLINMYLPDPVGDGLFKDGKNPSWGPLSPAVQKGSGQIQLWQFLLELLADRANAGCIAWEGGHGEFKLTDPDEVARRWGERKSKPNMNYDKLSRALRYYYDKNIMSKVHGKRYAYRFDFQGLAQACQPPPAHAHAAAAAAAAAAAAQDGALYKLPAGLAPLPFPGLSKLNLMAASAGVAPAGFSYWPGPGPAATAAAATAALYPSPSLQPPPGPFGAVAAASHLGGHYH
Procedure, shortened: (§1)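 Human transcription factors carrying a GST fusion were produced in yeast, bound to glutathione beads, tagged with DNA barcodes and pooled together with a tag-only sample. Each pool was held with 200 nmole of a random double-stranded 16-mer DNA library in Tris/NaCl/DTT/glycerol buffer for 30 min at room temperature, then washed, crosslinked in 0.1% formaldehyde, proximity-ligated with BsaI/T4 ligase (1 h, 37 °C), PCR-amplified and sequenced on an Illumina NextSeq500. Binding signal is the read frequency of each hexamer for a given factor divided by its frequency in the tag-only sample.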

ETV5 = ETV5 (Homo sapiens, UniProt P41161 1-510); settings: protein: recombinant; tags: N-terminal GST; dsDNA, one strand shown
Procedure, shortened: as §1

HSF1 = HSF1 (Homo sapiens, UniProt Q00613 1-529); settings: protein: recombinant; tags: N-terminal GST; chain copies: 3; dsDNA, one strand shown
Procedure, shortened: as §1

SPIC = target: T2, SPIC (Homo sapiens, UniProt Q8N5J4 1-248); settings: protein: recombinant; tags: N-terminal GST; dsDNA, one strand shown
T2 sequence: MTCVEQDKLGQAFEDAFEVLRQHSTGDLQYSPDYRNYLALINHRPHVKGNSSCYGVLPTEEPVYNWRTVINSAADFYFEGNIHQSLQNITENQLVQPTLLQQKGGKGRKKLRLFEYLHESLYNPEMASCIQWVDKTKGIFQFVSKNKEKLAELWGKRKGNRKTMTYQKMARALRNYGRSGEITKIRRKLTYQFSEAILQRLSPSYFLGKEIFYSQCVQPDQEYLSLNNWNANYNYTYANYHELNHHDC
Procedure, shortened: as §1

ELF4 = ELF4 (Homo sapiens, UniProt Q99607 1-663); settings: protein: recombinant; tags: N-terminal GST; dsDNA, one strand shown
Procedure, shortened: as §1

ELK4 = target: T3, ELK4 (Homo sapiens, UniProt P28324-2 1-405); settings: protein: recombinant; tags: N-terminal GST; dsDNA, one strand shown
T3 sequence: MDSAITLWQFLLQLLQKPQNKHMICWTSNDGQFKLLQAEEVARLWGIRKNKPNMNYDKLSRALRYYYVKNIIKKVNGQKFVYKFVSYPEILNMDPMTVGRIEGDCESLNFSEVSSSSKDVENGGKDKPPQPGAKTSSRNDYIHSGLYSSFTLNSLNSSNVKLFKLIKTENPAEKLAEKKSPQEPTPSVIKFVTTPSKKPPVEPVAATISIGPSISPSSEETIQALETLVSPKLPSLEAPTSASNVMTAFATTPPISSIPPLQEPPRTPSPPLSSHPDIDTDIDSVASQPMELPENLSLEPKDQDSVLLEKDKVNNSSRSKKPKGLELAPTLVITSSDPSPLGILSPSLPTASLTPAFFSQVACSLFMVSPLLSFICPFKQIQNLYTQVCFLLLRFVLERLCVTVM
Procedure, shortened: as §1

ETV2 = target: T4, ETV2 (Homo sapiens, UniProt O00321 1-342); settings: protein: recombinant; tags: N-terminal GST; dsDNA, one strand shown
T4 sequence: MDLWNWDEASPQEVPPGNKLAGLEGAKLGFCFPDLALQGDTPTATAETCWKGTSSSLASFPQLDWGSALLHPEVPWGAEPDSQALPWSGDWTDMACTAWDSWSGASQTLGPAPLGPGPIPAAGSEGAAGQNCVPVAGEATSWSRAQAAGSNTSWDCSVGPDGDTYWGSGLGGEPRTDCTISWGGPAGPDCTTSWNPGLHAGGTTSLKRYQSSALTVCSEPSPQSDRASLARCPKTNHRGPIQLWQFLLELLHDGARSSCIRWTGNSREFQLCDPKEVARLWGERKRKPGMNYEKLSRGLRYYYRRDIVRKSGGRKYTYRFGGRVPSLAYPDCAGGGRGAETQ
Procedure, shortened: as §1

ELF3 = target: T5, ELF3 (Homo sapiens, UniProt P78545 1-371); settings: protein: recombinant; tags: N-terminal GST; dsDNA, one strand shown
T5 sequence: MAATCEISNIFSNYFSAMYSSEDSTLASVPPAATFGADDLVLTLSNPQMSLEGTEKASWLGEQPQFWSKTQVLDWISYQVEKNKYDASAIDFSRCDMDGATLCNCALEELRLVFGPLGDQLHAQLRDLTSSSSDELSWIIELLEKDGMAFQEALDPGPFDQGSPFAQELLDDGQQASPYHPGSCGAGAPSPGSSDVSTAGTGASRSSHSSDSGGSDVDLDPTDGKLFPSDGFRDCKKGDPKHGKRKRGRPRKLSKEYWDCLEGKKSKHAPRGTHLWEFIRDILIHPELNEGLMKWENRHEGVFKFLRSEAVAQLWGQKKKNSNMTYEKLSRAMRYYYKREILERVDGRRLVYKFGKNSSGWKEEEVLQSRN
Procedure, shortened: as §1

CRX = CRX (Homo sapiens, UniProt O43186 1-299); settings: protein: recombinant; tags: N-terminal GST; dsDNA, one strand shown
Procedure, shortened: as §1

ETV1 = ETV1 (Homo sapiens, UniProt P50549 1-477); settings: protein: recombinant; tags: N-terminal GST; dsDNA, one strand shown
Procedure, shortened: as §1

ERF = target: T6, ERF (Homo sapiens, UniProt P50548 1-548); settings: protein: recombinant; tags: N-terminal GST; dsDNA, one strand shown
T6 sequence: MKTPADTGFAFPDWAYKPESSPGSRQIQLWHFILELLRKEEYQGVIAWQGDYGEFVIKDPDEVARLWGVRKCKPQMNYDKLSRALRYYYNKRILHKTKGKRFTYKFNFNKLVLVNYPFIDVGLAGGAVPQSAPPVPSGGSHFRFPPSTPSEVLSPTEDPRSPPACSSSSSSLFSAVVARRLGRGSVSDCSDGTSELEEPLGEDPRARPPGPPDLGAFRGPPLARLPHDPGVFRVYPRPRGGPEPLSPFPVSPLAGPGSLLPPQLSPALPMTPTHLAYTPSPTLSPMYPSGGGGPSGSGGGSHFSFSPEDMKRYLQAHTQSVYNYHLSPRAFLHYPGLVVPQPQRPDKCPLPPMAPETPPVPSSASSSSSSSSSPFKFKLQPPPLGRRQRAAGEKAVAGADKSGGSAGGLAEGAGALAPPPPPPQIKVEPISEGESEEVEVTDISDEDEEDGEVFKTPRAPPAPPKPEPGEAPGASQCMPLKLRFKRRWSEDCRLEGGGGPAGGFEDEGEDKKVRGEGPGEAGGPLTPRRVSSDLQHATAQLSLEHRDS
Procedure, shortened: as §1

ETV3L = target: T7, ETV3L (Homo sapiens, UniProt Q6ZN32 1-361); settings: protein: recombinant; tags: N-terminal GST; dsDNA, one strand shown
T7 sequence: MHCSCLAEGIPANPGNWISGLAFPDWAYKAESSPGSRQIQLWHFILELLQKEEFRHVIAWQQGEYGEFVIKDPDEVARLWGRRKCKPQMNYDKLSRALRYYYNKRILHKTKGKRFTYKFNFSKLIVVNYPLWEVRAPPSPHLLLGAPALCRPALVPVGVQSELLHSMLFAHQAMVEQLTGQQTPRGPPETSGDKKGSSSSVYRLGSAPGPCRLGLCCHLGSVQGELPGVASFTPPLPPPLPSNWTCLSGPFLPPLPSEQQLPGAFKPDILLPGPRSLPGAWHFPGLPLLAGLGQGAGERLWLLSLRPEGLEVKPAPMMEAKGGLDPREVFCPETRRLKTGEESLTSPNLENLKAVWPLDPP
Procedure, shortened: as §1

ETS2 = target: T8, ETS2 (Homo sapiens, UniProt P15036 1-469); settings: protein: recombinant; tags: N-terminal GST; dsDNA, one strand shown
T8 sequence: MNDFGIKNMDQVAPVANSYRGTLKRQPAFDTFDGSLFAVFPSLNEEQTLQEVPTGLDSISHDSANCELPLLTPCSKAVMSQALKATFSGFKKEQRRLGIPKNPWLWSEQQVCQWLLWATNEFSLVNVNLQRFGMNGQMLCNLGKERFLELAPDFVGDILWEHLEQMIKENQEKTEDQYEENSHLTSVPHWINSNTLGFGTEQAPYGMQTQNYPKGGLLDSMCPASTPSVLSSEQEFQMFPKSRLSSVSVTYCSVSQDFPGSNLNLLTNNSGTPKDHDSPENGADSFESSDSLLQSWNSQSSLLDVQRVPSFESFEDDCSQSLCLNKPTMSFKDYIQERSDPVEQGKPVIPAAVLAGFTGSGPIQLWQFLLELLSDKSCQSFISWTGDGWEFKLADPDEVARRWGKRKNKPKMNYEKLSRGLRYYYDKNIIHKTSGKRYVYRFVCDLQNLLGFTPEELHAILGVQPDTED
Procedure, shortened: as §1

SPDEF = target: T9, SPDEF (Homo sapiens, UniProt O95238 1-335); settings: protein: recombinant; tags: N-terminal GST; dsDNA, one strand shown
T9 sequence: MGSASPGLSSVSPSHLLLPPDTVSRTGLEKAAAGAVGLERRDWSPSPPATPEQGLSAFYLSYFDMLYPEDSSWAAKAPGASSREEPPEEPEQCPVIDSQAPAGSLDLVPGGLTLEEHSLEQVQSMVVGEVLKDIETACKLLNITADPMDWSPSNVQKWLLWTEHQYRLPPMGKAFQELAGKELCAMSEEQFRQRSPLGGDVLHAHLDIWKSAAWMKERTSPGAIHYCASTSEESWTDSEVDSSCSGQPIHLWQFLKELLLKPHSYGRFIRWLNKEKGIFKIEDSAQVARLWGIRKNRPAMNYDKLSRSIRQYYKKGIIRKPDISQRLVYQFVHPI
Procedure, shortened: as §1

ETV7 = target: T10, ETV7 (Homo sapiens, UniProt Q9Y603 1-341); settings: protein: recombinant; tags: N-terminal GST; dsDNA, one strand shown
T10 sequence: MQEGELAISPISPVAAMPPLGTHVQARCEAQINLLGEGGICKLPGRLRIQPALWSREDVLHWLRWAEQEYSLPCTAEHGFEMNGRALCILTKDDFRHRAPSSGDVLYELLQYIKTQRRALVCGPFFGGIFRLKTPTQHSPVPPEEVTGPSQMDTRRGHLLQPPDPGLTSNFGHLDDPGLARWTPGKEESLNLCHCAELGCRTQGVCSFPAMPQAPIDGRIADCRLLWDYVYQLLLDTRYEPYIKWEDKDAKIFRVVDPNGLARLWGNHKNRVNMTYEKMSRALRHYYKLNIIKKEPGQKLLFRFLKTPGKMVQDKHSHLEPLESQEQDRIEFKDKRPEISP
Procedure, shortened: as §1

ELF5 = target: T11, ELF5 (Homo sapiens, UniProt Q9UKW6-2 1-255); settings: protein: recombinant; tags: N-terminal GST; dsDNA, one strand shown
T11 sequence: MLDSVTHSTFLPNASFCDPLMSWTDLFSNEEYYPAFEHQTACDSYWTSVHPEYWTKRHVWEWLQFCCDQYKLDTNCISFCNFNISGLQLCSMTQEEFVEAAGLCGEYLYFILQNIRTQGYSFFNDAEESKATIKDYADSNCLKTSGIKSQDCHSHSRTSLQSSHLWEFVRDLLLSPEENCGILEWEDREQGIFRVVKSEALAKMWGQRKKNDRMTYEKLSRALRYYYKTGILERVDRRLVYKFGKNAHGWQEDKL
Procedure, shortened: as §1

ETV3 = target: T12, ETV3 (Homo sapiens, UniProt P41162-2 1-143); settings: protein: recombinant; tags: N-terminal GST; dsDNA, one strand shown
T12 sequence: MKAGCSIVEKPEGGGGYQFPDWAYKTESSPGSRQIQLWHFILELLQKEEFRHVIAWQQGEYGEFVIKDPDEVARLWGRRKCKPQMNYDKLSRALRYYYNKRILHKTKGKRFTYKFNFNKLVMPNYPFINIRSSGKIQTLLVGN
Procedure, shortened: as §1

ETV6 = ETV6 (Homo sapiens, UniProt P41212 1-452); settings: protein: recombinant; tags: N-terminal GST; dsDNA, one strand shown
Procedure, shortened: as §1

Chain of ELF4 (Q99607 whole entry): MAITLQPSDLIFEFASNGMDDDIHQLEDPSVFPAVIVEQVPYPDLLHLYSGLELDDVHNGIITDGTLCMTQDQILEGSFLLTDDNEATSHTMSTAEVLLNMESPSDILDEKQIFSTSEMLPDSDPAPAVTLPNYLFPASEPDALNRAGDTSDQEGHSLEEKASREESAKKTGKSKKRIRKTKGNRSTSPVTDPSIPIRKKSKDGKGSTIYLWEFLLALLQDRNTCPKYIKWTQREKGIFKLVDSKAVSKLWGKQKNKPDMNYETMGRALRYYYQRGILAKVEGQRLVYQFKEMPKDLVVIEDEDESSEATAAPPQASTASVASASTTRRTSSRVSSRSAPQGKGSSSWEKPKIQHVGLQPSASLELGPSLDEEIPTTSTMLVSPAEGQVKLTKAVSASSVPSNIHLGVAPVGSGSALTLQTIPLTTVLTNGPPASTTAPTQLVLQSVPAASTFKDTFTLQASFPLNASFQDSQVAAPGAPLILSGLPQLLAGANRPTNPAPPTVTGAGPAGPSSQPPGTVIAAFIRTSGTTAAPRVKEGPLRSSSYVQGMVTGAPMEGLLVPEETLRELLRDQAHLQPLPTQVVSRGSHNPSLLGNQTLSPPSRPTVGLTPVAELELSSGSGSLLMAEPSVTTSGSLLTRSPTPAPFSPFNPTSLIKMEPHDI
Chain of HSF1 (Q00613 whole entry): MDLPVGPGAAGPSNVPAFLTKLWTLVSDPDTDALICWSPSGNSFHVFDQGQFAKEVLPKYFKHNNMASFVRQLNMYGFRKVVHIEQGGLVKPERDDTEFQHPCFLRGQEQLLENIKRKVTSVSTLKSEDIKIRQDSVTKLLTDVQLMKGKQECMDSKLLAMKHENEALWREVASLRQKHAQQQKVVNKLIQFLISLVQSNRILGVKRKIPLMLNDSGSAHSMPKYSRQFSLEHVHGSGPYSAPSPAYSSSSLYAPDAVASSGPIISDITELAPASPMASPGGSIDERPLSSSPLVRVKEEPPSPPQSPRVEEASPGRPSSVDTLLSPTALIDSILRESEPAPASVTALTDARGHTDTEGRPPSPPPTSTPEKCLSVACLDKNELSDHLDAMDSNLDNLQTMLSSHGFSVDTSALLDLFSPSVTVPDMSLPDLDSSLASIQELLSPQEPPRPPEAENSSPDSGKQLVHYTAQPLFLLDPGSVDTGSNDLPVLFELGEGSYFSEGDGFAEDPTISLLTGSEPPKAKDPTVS
Chain of ETV1 (P50549 whole entry): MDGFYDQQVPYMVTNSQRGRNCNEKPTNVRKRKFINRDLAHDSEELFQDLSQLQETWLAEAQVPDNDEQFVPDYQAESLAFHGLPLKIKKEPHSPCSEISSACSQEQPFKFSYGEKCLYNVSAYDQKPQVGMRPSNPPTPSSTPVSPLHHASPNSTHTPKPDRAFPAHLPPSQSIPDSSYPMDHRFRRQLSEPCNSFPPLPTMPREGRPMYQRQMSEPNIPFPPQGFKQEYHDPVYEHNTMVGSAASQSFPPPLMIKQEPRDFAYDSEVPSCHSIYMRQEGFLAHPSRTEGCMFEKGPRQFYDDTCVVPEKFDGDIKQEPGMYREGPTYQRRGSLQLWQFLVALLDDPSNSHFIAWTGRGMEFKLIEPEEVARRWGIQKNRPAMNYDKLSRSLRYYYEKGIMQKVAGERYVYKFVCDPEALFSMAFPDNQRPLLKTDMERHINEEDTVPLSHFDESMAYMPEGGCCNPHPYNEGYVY
Chain of CRX (O43186 whole entry): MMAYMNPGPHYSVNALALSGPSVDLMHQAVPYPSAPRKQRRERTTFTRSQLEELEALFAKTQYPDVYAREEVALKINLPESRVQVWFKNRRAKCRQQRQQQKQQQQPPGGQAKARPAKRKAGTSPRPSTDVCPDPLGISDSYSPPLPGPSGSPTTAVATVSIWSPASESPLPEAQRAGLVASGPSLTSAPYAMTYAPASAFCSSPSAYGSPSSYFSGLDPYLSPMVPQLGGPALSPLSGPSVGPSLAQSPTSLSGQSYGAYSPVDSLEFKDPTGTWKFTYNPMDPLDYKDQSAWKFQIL
Chain of ETV5 (P41161 whole entry): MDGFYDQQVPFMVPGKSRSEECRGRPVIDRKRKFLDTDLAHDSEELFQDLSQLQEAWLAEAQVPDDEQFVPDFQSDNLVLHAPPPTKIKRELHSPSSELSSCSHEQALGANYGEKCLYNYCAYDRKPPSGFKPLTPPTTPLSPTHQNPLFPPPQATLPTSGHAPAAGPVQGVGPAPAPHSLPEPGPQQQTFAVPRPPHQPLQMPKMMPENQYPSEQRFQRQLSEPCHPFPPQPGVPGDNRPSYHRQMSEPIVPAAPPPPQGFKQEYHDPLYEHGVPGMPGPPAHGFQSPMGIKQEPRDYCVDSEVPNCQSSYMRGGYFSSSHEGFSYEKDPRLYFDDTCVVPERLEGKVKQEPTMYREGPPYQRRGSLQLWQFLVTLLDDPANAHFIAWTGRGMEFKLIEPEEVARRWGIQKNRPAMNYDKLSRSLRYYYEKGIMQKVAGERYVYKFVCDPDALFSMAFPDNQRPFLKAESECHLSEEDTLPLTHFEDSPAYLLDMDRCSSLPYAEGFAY
Chain of ETV6 (P41212 whole entry): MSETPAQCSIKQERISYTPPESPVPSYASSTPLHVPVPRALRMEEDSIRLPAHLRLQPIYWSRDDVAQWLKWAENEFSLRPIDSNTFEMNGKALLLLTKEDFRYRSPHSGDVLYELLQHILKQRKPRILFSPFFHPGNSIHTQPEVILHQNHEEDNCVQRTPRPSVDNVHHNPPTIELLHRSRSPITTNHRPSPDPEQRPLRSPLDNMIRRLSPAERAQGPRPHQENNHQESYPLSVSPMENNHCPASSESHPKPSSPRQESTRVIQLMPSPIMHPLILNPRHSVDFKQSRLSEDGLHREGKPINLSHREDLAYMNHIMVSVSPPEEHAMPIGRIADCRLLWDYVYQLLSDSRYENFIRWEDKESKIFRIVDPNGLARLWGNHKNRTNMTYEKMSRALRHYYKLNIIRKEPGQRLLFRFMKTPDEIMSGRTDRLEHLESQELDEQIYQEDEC

With GAACCT the binding signal (FEV) was 1.03 fold enrichment (6-mer frequency, TF over GST control), the binding signal (ETV5) was 1.1 fold enrichment (6-mer frequency, TF over GST control) and the binding signal (HSF1) was 1.45 fold enrichment (6-mer frequency, TF over GST control). The binding signal (SPIC) was 1.09 fold enrichment (6-mer frequency, TF over GST control), the binding signal (ELF4) was 1.17 fold enrichment (6-mer frequency, TF over GST control) and the binding signal (ELK4) was 1.07 fold enrichment (6-mer frequency, TF over GST control). For the same sequence, the binding signal (ETV2) was 1.25 fold enrichment (6-mer frequency, TF over GST control), the binding signal (ELF3) was 1.15 fold enrichment (6-mer frequency, TF over GST control) and the binding signal (CRX) was 1.06 fold enrichment (6-mer frequency, TF over GST control). For the same sequence, the binding signal (ETV1) was 1.05 fold enrichment (6-mer frequency, TF over GST control), the binding signal (ERF) was 1.04 fold enrichment (6-mer frequency, TF over GST control) and the binding signal (ETV3L) was 1.18 fold enrichment (6-mer frequency, TF over GST control). The binding signal (ETS2) was 1.14 fold enrichment (6-mer frequency, TF over GST control), the binding signal (SPDEF) was 1.08 fold enrichment (6-mer frequency, TF over GST control) and the binding signal (ETV7) was 1.19 fold enrichment (6-mer frequency, TF over GST control). For the same sequence, the binding signal (ELF5) was 1.03 fold enrichment (6-mer frequency, TF over GST control), the binding signal (ETV3) was 1.1 fold enrichment (6-mer frequency, TF over GST control) and the binding signal (ETV6) was 1.03 fold enrichment (6-mer frequency, TF over GST control).
